Laboratory results from PubChem BioAssay (Tox21).
Records with an inconclusive call do not appear. Calls of active or inactive are those of the source. Unless noted, calls come from the whole dose curve.

Key:
[1] = Nuclear factor erythroid 2-related factor 2/antioxidant responsive element (Nrf2/ARE) small molecule agonists: qHTS cell viability counter screen in human keratinocytes (AID 1919968; active = well fitted curve in the direction sought with a large enough effect in the repeat runs; an effect the other way counts as inactive or inconclusive; note: nearly all actives have a fitted effect of over 55% in size)
Outline: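 KeratinoSens HaCaT cells, 1,500/well, preincubated 5 h, then exposed to compounds in DMSO for 23 h at 37 C/5% CO2. Viability read as CellTiter-Fluor fluorescence after 1 h, in the same wells as the ARE-luciferase read.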

[2] = Nuclear factor erythroid 2-related factor 2/antioxidant responsive element (Nrf2/ARE) small molecule agonists: luciferase reporter gene qHTS assay in human keratinocytes (AID 1919969); note: nearly all actives have a fitted effect of over 35% in size
[3] = target: Gonadotropin-releasing hormone receptor (Homo sapiens) (UniProt P30968); test: Human gonadotropin-releasing hormone receptor (GnRHR) small molecule agonists, calcium flux assay in GnRHR-HEK293 cells (AID 1920063); note: nearly all actives have a fitted effect of over 35% in size
Chain of Gonadotropin-releasing hormone receptor (Homo sapiens) (P30968 whole entry, looked up): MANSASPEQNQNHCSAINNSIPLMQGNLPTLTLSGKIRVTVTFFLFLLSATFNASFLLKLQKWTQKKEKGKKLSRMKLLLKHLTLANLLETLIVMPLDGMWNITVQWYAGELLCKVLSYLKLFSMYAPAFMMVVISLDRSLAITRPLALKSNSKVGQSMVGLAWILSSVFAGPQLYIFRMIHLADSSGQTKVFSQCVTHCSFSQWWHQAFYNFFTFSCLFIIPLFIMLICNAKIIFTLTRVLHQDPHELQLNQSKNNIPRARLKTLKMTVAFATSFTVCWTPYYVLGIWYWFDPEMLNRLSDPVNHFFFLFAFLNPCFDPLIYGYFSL
Outline: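 HEK293 cells stably expressing human GnRHR were dye-loaded for 1 h at 37 C. Compound was added in agonist mode and fluorescence (Ex/Em 480/540) recorded kinetically for 3 min. Fifteen concentrations, triplicates.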

[4] = target: KiSS-1 receptor (Homo sapiens) (UniProt Q969F8); test: Human kisspeptin (KISS1R) small molecule agonists, calcium flux assay in KISS1R-HEK293 cells (AID 1920064; active = well fitted curve in the direction sought with a large enough effect in the repeat runs; an effect the other way counts as inactive or inconclusive)
Chain of KiSS-1 receptor (Homo sapiens) (Q969F8 whole entry, looked up): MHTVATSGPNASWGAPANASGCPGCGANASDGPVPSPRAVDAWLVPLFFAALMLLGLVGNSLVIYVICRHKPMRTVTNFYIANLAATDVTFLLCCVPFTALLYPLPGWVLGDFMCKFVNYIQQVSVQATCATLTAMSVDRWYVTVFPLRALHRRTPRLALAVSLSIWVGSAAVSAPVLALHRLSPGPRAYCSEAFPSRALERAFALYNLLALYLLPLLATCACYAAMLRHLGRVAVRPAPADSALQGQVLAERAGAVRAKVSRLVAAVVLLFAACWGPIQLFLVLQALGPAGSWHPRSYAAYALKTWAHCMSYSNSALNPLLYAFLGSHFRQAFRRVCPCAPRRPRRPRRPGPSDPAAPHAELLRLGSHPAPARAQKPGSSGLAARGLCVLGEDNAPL
Outline: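 HEK293 cells stably expressing human KISS1R were loaded with calcium dye for 1 h at 37 C, then given compound; fluorescence (Ex/Em 480/540) was read kinetically for 3 min. Fifteen concentrations, triplicate.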

[5] = G protein-coupled receptor (GPCR) small molecule agonists, calcium flux assay: HEK293 wild type cell line counter screen (AID 1920065)
Outline: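 Wild-type HEK293 cells plated 18 h, loaded with calcium dye 1 h at 37 C, then compounds added in agonist mode (ATP as positive control). Kinetic fluorescence Ex/Em 480/540 recorded 3 min at 1 sec intervals; 15 concentrations, triplicate.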

[6] = p53 small molecule agonists, cell-based qHTS assay with human liver microsomes (AID 1963577)
Outline: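 p53RE-bla reporter cells were pre-incubated 5 h at 37 C, then treated with compounds plus human liver microsomes (0.5 mg/mL final) and NADPH (0.5 mg/mL final) for 16 h at 37 C. Beta-lactamase activity was read by LiveBLAzer fluorescence after 2 h at room temperature.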

[7] = p53 small molecule agonists, cell-based qHTS assay with human liver microsomes: qHTS cell viability counter screen (AID 1963579); note: nearly all actives have a fitted effect of over 45% in size
Outline: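 p53RE-bla cells (4,000/well) were pre-incubated 5 h at 37 C, then given compounds in DMSO plus human liver microsomes (0.5 mg/mL final) and NADPH (0.5 mg/mL final) for 16 h at 37 C. Viability was read by CellTiter-Glo luminescence.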

[8] = p53 small molecule agonists, cell-based qHTS assay with rat liver microsomes: qHTS cell viability counter screen (AID 1963580); note: nearly all actives have a fitted effect of over 45% in size
Outline: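 p53RE-bla HCT-116 cells were exposed 16 h at 37 C to compounds with rat liver microsomes (0.5 mg/mL) and NADPH (0.5 mg/mL). Viability was measured in the same wells as ATP content by CellTiter-Glo luminescence.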

[9] = p53 small molecule agonists, cell-based qHTS assay (AID 1963582; active = well fitted activation curve with a large enough effect in the signal ratio in the repeat runs, not every such curve was filed as active; the % refers to the signal ratio)
Outline: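 p53RE-bla reporter cells, compounds added in DMSO after 5 h plating, incubated 16 h at 37 C. Beta-lactamase read via 2 h room-temperature LiveBLAzer B/G FRET substrate, fluorescence intensity.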

[10] = target: 5-hydroxytryptamine receptor 2A (Homo sapiens) (UniProt P28223); test: 5-hydroxytryptamine receptor 2A (HTR2A) small molecule antagonists, cell-based qHTS assay (AID 1963586); note: nearly all actives have a fitted effect of over 45% in size
Chain of 5-hydroxytryptamine receptor 2A (Homo sapiens) (P28223 whole entry, looked up): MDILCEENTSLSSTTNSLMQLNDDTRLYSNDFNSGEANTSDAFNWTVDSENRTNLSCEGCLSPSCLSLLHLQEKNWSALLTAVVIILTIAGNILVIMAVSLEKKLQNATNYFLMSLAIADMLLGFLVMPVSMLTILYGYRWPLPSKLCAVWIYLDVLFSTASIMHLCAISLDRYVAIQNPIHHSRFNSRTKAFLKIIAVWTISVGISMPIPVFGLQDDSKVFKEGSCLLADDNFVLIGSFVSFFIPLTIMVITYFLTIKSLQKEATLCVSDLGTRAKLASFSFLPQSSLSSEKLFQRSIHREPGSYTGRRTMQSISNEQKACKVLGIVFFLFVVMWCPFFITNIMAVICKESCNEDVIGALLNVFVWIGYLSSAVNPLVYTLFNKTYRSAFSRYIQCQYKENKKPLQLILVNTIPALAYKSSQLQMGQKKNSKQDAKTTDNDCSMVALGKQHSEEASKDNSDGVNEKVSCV
Outline: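 Antagonist-mode intracellular calcium assay: DOI (4 nM) added after 5 min compound pre-incubation at room temperature to dye-loaded HTR2A-CHO cells. Fluorescence followed for 3 min, sampled every second.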

[11] = target: 5-hydroxytryptamine receptor 2A (Homo sapiens) (UniProt P28223); test: 5-hydroxytryptamine receptor 2A (HTR2A) small molecule agonists, cell-based qHTS assay (AID 1963587); note: nearly all actives have a fitted effect of over 30% in size
Outline: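 CHO cells stably expressing human HTR2A, plated 18 h, loaded with calcium dye 1 h at 37 C. Agonist mode: compounds added and intracellular calcium fluorescence recorded kinetically for 2 min at 1 sec intervals.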

[12] = target: Muscarinic acetylcholine receptor M1 (Homo sapiens) (UniProt P11229); test: Cholinergic receptor muscarinic 1 (CHRM1) small molecule antagonists, cell-based qHTS assay (AID 1963588); note: nearly all actives have a fitted effect of over 40% in size
Chain of Muscarinic acetylcholine receptor M1 (Homo sapiens) (P11229 whole entry, looked up): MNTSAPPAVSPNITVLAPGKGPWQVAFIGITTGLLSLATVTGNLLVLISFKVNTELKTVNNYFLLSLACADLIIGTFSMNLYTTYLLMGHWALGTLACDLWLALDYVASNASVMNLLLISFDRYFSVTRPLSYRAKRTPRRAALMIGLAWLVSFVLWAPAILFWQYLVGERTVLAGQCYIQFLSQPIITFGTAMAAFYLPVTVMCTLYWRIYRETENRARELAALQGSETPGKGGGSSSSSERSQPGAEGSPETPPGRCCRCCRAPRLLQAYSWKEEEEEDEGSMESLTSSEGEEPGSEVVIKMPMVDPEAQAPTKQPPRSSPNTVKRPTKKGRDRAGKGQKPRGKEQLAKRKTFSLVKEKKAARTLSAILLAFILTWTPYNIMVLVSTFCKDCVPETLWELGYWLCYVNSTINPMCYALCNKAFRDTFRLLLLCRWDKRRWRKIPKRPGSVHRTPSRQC
Outline: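 CHRM1-CHO calcium-flux assay, antagonist mode. Cells were seeded 18 h, dye-loaded 1 h at 37 C and given compound for 5 min at RT, then acetylcholine was added at 50nM. FDSS fluorescence was read 3 min; 15 concentrations, three runs.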

[13] = target: Muscarinic acetylcholine receptor M1 (Homo sapiens) (UniProt P11229); test: Cholinergic receptor muscarinic 1 (CHRM1) small molecule agonists, cell-based qHTS assay (AID 1963589); note: nearly all actives have a fitted effect of over 35% in size
Outline: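 CHO cells stably expressing human CHRM1 were loaded with calcium dye for 1 h at 37 C, then compound was added in agonist mode. Intracellular calcium fluorescence was followed kinetically at 1 s intervals. Fifteen concentrations were tested in three independent runs.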

[14] = cAMP Responsive Elements (CRE) small molecule antagonists, cell-based qHTS assay (AID 1963591; active = well fitted inhibition curve with a large enough effect in the signal ratio in the repeat runs, not every such curve was filed as active; the % refers to the signal ratio)
Outline: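 CRE-bla HEK293T cells plated 18 h, then given compound plus NKH477 at 0.25 uM final for 3 h at 37C. Beta-lactamase reporter read with LiveBLAzer B/G FRET substrate after 2 h at room temperature.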

[15] = target: Beta-2 adrenergic receptor (Homo sapiens) (UniProt P07550); test: Adrenergic beta2 receptor (ADRB2) small molecule antagonists, cell-based qHTS assay (AID 1963592); note: series mostly up to about 92 µM; nearly all actives have a fitted effect of over 50% in size
Chain of Beta-2 adrenergic receptor (Homo sapiens) (P07550 whole entry, looked up): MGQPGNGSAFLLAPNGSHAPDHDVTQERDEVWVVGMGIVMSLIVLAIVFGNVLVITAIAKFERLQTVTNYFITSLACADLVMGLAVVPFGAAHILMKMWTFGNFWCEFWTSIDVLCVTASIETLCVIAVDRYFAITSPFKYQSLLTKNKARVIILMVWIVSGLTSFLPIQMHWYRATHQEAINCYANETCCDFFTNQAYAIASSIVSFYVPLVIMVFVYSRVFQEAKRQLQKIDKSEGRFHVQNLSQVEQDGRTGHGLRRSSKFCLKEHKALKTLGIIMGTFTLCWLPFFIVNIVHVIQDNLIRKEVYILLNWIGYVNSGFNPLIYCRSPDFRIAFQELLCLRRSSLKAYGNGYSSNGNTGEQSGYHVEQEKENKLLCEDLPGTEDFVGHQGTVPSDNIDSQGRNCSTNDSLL
Outline: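 Cells (CHO, stable ADRB2 overexpression) incubated 18-20hr at 37C; compounds added from DMSO; agonist mix (1nM isoproterenol, 100uM IBMX, 25uM Ro-20-1724) added; 0.5hr RT; d2-cAMP and anti-cAMP-cryptate added; 1hr RT; 665/615 nm read.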

[16] = target: Beta-2 adrenergic receptor (Homo sapiens) (UniProt P07550); test: Adrenergic beta2 receptor (ADRB2) small molecule agonists, cell-based qHTS assay (AID 1963593);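 note: CHO cells stably overexpressing human ADRB2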
Outline: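 CHO cells stably over-expressing ADRB2 were plated overnight at 37C, then dosed with compounds plus a stimulation mix containing 100uM IBMX and 25uM Ro-20-1724 for 0.5hr at room temperature. cAMP was measured by HTRF competition, 1hr.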

[17] = target: D(2) dopamine receptor (Homo sapiens) (UniProt P14416); test: Dopamine D2 receptor (DRD2) small molecule agonists, cell-based qHTS assay (AID 1963594); note: nearly all actives have a fitted effect of over 35% in size
Chain of D(2) dopamine receptor (Homo sapiens) (P14416 whole entry, looked up): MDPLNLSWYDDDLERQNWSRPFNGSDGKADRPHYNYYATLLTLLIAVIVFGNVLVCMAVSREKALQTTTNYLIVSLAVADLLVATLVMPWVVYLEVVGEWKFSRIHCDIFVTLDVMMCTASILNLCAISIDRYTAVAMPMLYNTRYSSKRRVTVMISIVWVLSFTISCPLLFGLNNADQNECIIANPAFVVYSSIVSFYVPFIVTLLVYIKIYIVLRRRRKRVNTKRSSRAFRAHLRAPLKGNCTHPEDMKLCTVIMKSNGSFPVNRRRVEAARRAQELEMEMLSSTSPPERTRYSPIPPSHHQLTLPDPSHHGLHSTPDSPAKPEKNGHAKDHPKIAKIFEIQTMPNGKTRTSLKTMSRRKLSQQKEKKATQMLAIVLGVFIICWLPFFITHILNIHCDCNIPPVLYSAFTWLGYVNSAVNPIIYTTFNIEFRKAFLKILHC
Outline: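 HEK293 cells stably expressing human DRD2, pre-treated with PDE inhibitor Ro20-1724 (0.1 mM final) and compound 10 min at room temperature, then stimulated with NKH477 (200nM […]) for 30 min. cAMP read by HTRF (665/620 nm).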

[18] = target: D(2) dopamine receptor (Homo sapiens) (UniProt P14416); test: Dopamine D2 receptor (DRD2) small molecule antagonists, cell-based qHTS assay (AID 1963595; active = well fitted inhibition curve with a large enough effect in the signal ratio in the repeat runs, with a control signal flat; the % refers to the signal ratio)
Outline: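 HEK293 cells stably expressing DRD2, preincubated with 0.1 mM Ro20-1724 and compounds 10 min, were stimulated with 200 nM NKH477 plus 12 nM quinpirole for 30 min at room temperature; cAMP measured by HTRF (665/620 nm).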

[19] = cAMP Responsive Elements (CRE) small molecule agonists, cell-based qHTS assay (AID 1963590)
Outline: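 CRE-bla HEK 293T cells, 2,000/well in DMEM with 10% dialyzed FBS and 25 mM HEPES, pre-incubated 18 h at 37 C, then exposed to compound 3 h at 37 C. Beta-lactamase reporter read with LiveBLAzer B/G FRET substrate after 2 h at room temperature.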

[20] = p53 small molecule agonists, cell-based qHTS assay: qHTS cell viability counter screen (AID 1963581); note: nearly all actives have a fitted effect of over 45% in size
Outline: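 p53RE-bla HCT-116 cells, compounds added 5 h after plating and incubated 16 h at 37 C. Cytotoxicity measured in the same wells as intracellular ATP by CellTiter-Glo luminescence after 30 min at room temperature.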

Measured: Potency

CC(C)(C)C(=O)CCl
not listed: [19] | [20]
inactive: all other assays above

CC(C)(C)C(O)(CCc1ccc(Cl)cc1)Cn1cncn1 (centres undefined)
not listed: [10] | [12] | [13] | [14] | [16] | [20]
inactive: all other assays above

CCN(CC)Cc1nccn1-c1ccc([N+](=O)[O-])cc1C(=O)c1ccccc1Cl
not listed: [7] | [19]
inactive: all other assays above

CCOP(=O)(OCC)OP(=O)(OCC)OCC
not listed: [16] | [17] | [20]
inactive: all other assays above

C[C@]12CCC(=O)C(O)=C1CC[C@@H]1[C@@H]2CC[C@]2(C)C(=O)CC[C@@H]12
not listed: [13] | [14] | [19]
inactive: all other assays above

C#C[C@]1(O)CC[C@H]2[C@@H]3CCC4=CC(=O)CC[C@]4(C)[C@H]3CC[C@@]21C
not listed: [10] | [11] | [12] | [13] | [17] | [20]
inactive: all other assays above

CCOS(C)(=O)=O
not listed: [12] | [16]
inactive: all other assays above

O=C1CCCO1
not listed: [12] | [16]
inactive: all other assays above
